Hits are enriched below; roughly 1.2% of the tested compounds scored in any of these assays.
LANA-H2A inh: blocks KSHV LANA binding to histone H2A/H2B; cell-free LANA-H2A/H2B peptide, fluorescence polarization; inhibition, % (no concentration beside the values); hit rate 0.6% among 320,000; Q9QR71; in the data active means inhibition mostly above about 10%, no sharp cut-off; inactive means mostly below about 6.7%
Yeast superoxide: yeast age-related superoxide inhibition as caloric restriction mimetic; S. cerevisiae aged cells, superoxide DHE fluorescence; stronger effect = lower value; superoxide response (% of plate mean), % at 10 µM; hit rate 0.18% among 330,000; AID 2690;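 active means superoxide response under a set limit, about three screen SD below normal, cut at about 65% in these data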;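 further: yeast aged for seven days with compound at 30 °C before DHE staining; 100% = average MFI of all compound-treated wells on the plate with controls excluded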
HDAC3 inhib: human HDAC3 inhibition; recombinant HDAC3, fluorogenic peptide/trypsin coupled, fluorescence; inhibition, % at 8.3 µM; hit rate 0.15% among 320,000; AID 2718; in the data active means inhibition above about 26%, passing the limit was not always enough
Target sequence (O15379 whole entry, looked up): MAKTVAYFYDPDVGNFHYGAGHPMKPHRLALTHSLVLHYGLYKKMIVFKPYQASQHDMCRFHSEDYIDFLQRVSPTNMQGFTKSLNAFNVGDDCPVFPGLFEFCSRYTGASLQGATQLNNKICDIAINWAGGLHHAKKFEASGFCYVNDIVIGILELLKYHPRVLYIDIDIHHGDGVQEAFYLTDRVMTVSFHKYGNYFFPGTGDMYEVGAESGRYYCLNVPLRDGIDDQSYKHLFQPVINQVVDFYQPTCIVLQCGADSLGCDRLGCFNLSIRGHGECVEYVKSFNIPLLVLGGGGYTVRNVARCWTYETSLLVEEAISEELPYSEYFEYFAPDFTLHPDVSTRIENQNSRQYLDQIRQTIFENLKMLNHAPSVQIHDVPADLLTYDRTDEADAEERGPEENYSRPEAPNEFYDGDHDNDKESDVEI
HIF act: HIF pathway transcriptional activation; AID 1910; activation, % at 7.5 µM (by protocol); hit rate 0.32% among 300,000; U2OS HRE-luciferase reporter, luminescence; normalized: DMSO 0%, desferrioxamine 100%;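 active means mean activation of at least 10% of the iron chelator positive control signal, with at least half of replicates also reaching 10%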
The depositor's hits bear a star; ? = inconclusive; . = not tested or not shown; + = active, no number.

SMILES	LANA-H2A inh	Yeast superoxide	HDAC3 inhib	HIF act
COc1ccc(C(=O)NNC(=O)c2ccc(S(=O)(=O)N3CCOCC3)cc2)cc1	-3	88	6	-1
C[C@H](CO)N1C[C@H](C)[C@@H](CN(C)Cc2ccccc2)Oc2ccc(NC(=O)CCCCCC(=O)Nc3ccccc3N)cc2C1=O	-4	100	75*	.
COc1cccc2cc(C(=O)NCCc3ccccc3)oc12	4	108	-11	2
C[C@@H]1NC(=O)[C@H](CCC(N)=O)NC(=O)c2cc([N+](=O)[O-])cc(I)c2NCC[C@@H](C(N)=O)NC1=O	-2	99	5	.
CN(C(=O)c1ccc(NC(=O)C2CCCN(C(=O)OC(C)(C)C)C2)cc1)C1CCCC1 (stereo unspecified)	-3	93	-7	.
Cn1c(NCc2cccs2)nc2ccccc21	22*	103	-4	6
CCC/C=C(\CCC)C(NS(=O)(=O)c1ccc(C(F)(F)F)cc1)c1ccccc1 (stereo unspecified)	0	97	27*	-2
CC12CCC(=O)N1C(C(=O)NNC(=O)c1ccc(Cl)cc1)CS2 (stereo unspecified)	32*	128	5	.
COc1ccc(NC(=O)CSc2nc3c([nH]c4ccccc43)c(=O)n2C)cc1	11*	98	-1	0
CCCn1nc(C(=O)Nc2ccc3c(c2)OCCO3)c2ccccc2c1=O	-1	94	5	.
CCN1CCN(CCCOc2ccc(-c3ccccc3)cc2)CC1	-2	113	-4	60*
CCc1c2ccccc2nn1-c1ccccc1C(=O)C(C)=O	10*	98	-2	0
O=C(CN1CCCCCC1)N/N=C/c1cccs1	2	96	0	-1
CCCCNC(=O)c1cc2nc(-c3ccccc3)cc(C(F)(F)F)n2n1	0	86	-13	0
O=C(Cn1cc(C(F)(F)F)ccc1=O)Nc1cccc(S(=O)(=O)N2CCOCC2)c1	22*	111	-1	-1
CCn1ccnc1C(O)c1ccccc1OC (stereo unspecified)	3	95	1	27*
CCC(C(=O)NCCN1CCOCC1)n1c2ccccc2c2nc(=O)cc(C)n21 (stereo unspecified)	0	108	0	0
C[C@H](CO)N1C[C@H](C)[C@@H](CN(C)C)Oc2c(NC(=O)CCCCCC(=O)Nc3ccccc3N)cccc2C1=O	1	96	67*	.
O=c1oc2cc([N+](=O)[O-])ccc2nc1/C=C(\O)c1cccc(Br)c1	0	75	6	16*
Cc1ccc(C(=O)NN2C(=O)C3C4c5ccccc5C(c5ccccc54)C3C2=O)cc1 (stereo unspecified)	0	96	1	0
COc1ccc(F)cc1S(=O)(=O)NC1CCCC1	82*	108	-2	0
CN1CCN(c2cc(N3CCc4ccccc4C3)c(F)cc2[N+](=O)[O-])CC1	0	110	8	0
O=C(COc1ccccc1)NCC(=O)N1CCCCCC1	50*	104	5	.
Cc1cccc(N(Cc2ccccc2)C(=O)c2ccc(S(C)(=O)=O)cc2)c1	23*	131	6	0
CCN(CC(=O)Nc1ccc2c(c1)OCCO2)CC(=O)Nc1ccc2c(c1)OCO2	-3	88	10	54*
SMILES	LANA-H2A inh	Yeast superoxide	HDAC3 inhib	HIF act
CCOc1ccc(S(=O)(=O)NC2CCCCCC2)cc1	2	112	-1	-1
CCOC(=O)c1cc(-c2ccccc2)n(CC2CC(c3ccc(OC)cc3)=NO2)n1 (stereo unspecified)	-1	102	2	0
CCCN1CCC(NC(=O)Nc2ccc([N+](=O)[O-])cc2)CC1	1	97	8	0
O=C(CCN1C(=O)/C(=C/c2cccs2)SC1=S)N1CCCCC1	24*	102	-2	2
CCCCCC(O)(c1ccc(OCC)cc1)C(CN1CCOCC1)c1ccccc1 (stereo unspecified)	-2	112	26*	1
CCc1ccc(C(C)NC(=O)c2ccc(F)cc2)cc1 (stereo unspecified)	-1	82	5	0
COc1ccc(-c2nn(CCC(=O)O)cc2/C=N/NC(N)=S)cc1	19*	112	.	0
CCN1CCN(S(=O)(=O)c2ccc(Oc3ccccc3OC)cc2)CC1	0	127	2	0
CC(C)(C)OC(=O)C[C@@H]1C/C=C\C[C@@H](CC(=O)N(CCO)Cc2ccccc2)C(=O)N[C@@H](c2ccccc2)COC1=O	8	121	4	.
CC(C)NC(=O)NC(=O)COC(=O)c1ccc([N+](=O)[O-])cc1Cl	5	109	-1	0
CC(C)(C)NS(=O)(=O)c1ccc(NC(=O)C(Sc2ccccc2)c2ccccc2)cc1 (stereo unspecified)	2	93	29*	0
Cc1cccc(-c2nnc(SCC(=O)NC3CC3)n2C)c1	12*	90	-5	0
O=C(COC(=O)C12CC3CC(CC(Br)(C3)C1)C2)Nc1cccc(S(=O)(=O)N2CCOCC2)c1	-9	90	-12	.
Cc1c(C(=O)Nc2ccc(F)cc2)cn2c(nc3ccccc32)c1C#N	97*	99	-1	0
COc1ccc(S(=O)(=O)N2CCOC2CNC(=O)C(=O)NCCCN2CCOCC2)cc1C (stereo unspecified)	4	91	-2	0
CCN1CCS/C1=C\C=C\C1=[N+](CC)CCS1	.	.	.	0
Cc1ccc(SCc2nc(N)nc(Nc3ccccc3C)n2)c(C)c1	64*	101	?	0
CCOC(=O)c1c(S(=O)(=O)N2CCN(C)CC2)c(C)n(C)c1C	1	108	4	-1
Cc1cccc2sc(N(CCN(C)C)C(=O)C3CCN(S(=O)(=O)c4cccs4)CC3)nc12	-2	109	3	0
COc1cc(/C=N\NC(=O)CNC(=O)C(c2ccccc2)c2ccccc2)ccc1O	-3	100	.	0
CCC(C)(C)NC(=O)C1CC(=O)N(CCc2ccc(F)cc2)C1 (stereo unspecified)	5	93	0	1
c1ccc(-c2nc(-c3ccccn3)no2)cc1	2	95	2	1
O=C(NC(Cc1ccccc1)C(=O)O)/C(=C\c1ccc(Cl)cc1)NC(=O)c1ccccc1 (stereo unspecified)	5	99	0	0
CCCCC(=O)NC(c1ccc(C(C)C)cc1)c1ccc2cccnc2c1O (stereo unspecified)	-1	110	-3	103*
COc1cccc(C(=O)Oc2cc(N)n(S(=O)(=O)c3ccc(C)cc3)n2)c1OC	5	95	53*	-1
SMILES	LANA-H2A inh	Yeast superoxide	HDAC3 inhib	HIF act
C=CC[C@H](CC(=O)N(CCO)Cc1ccccc1)C(=O)N[C@H](COC(=O)[C@@H](CC=C)CC(=O)OC(C)(C)C)Cc1ccccc1	3	109	30*	.
Cc1ccc(C(=O)Nc2ccc(S(=O)(=O)N3CCOCC3)cc2)cc1Br	7	94	7	0
O=C(O)c1ccc(-c2ccccc2)[nH]1	-1	113	1	0
CCCN1C(=O)c2cccc3c(N4CCCCC4)ccc(c23)C1=O	13	103	0	-2
CN(C)C(=O)CCc1ccc2c3c([nH]c2c1)[C@]1(CCc2ccccc2)[C@@H](C(=O)N2CCCCC2)C[C@H](CC(=O)NC(C)(C)C)C(=O)N1CC3	.	111	.	.
O=C(Oc1oc(-c2ccco2)nc1C=Nc1ccccc1)c1ccco1	-5	93	90*	1
CN1CCN(CCCOc2ccc(-c3ccccc3)cc2)CC1	-3	98	3	-8
O=C(Nc1cccc(-n2cnnn2)c1)C1CCCN(Cc2cccc(C(F)(F)F)c2)C1 (stereo unspecified)	13*	118	-1	0
